hcDAF-12 act – H. contortus DAF-12 nuclear receptor activators, primary screen, cell-based, luminescence, HEK293, lit1-tk-luc reporter; HEK293 hcDAF-12 lit1-tk-luc reporter; 0% DMSO, 100% Δ7-dafachronic acid; activation, % at 6.8 µM; actives 1.4% (n = 370,000); AID 652067, 2013;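 active means activation above the mean of all tested compounds plus 3 SD, cut at about 5.5% in these data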
DAX1 inh-1 – DAX1 (NR0B1) inhibitors, primary screen, cell-based, HEK293, Gal4-DAX1, luciferase luminescence; AID 504766, 2011; HEK293 Gal4-DAX1 luciferase reporter; Nuclear receptor subfamily 0 group B member 1 (Homo sapiens), P51843; inhibition, % at 6.75 µM; actives 0.99% (n = 340,000);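 active means inhibition above the mean over all tested compounds plus 3 SD, cut at about 4.2% in these data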;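 further: inhibition shows as a rise in luminescence from relieved DAX1 repression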
Target sequence (P51843 207-470 limits assumed): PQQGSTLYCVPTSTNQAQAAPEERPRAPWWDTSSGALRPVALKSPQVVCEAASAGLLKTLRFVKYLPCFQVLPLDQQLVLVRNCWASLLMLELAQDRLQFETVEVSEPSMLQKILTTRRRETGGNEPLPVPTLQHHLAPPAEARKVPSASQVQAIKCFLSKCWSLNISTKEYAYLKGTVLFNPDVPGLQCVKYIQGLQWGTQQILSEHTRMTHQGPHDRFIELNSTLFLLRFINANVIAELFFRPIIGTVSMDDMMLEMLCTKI
DAX1 inh-2 – DAX1 (NR0B1) inhibitors on StAR promoter, primary screen, cell-based, luminescence, SF-1 (NR5A1), full-length DAX-1; HEK293T StAR-luciferase reporter, SF-1/DAX-1 repression relief; inhibition, % at 6.8 µM; actives 1.1% (n = 370,000); AID 652010, 2013;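 active means inhibition above the mean over all tested compounds plus 3 SD, cut at about 3.6% in these data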;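 further: higher inhibition means more luminescence from relief of DAX-1 repression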
hgDAF12 agonist – H. glycines DAF-12 receptor agonists, primary screen, cell-based, luminescence, HEK293, GAL4 fusion, UAS-luciferase; activation, % at 6.8 µM; Nuclear hormone receptor DAF-12 (Heterodera glycines), GAL4 fusion; actives 1.8% (n = 370,000); AID 687014, 2013; HEK293 GAL4-hgDAF12 UAS-luciferase reporter, agonist luminescence; normalized to butyrate control;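 active means activation above a cutoff set at the mean of all screened compounds plus 3 SD, cut at about 10% in these data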
ssDAF-12 act – S. stercoralis DAF-12 nuclear receptor activators, primary screen, cell-based, luminescence, HEK293, GRIP1 co-expression, lit1-tk-luc | HEK293 ssDAF-12/GRIP1 lit1-tk-luc reporter; % of 3 µM dafachronic acid response | actives 1% (n = 370,000) | activation, % at 6.8 µM;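 active means activation above the mean over all tested compounds plus 3 SD, cut at about 0.9% in these data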
Hits are given with their value; n = inactive; x = no result given. Most compounds without a hit are left out; they make up all but 4.1% or so of the library.

SMILES	hcDAF-12 act	DAX1 inh-1	DAX1 inh-2	hgDAF12 agonist	ssDAF-12 act
O=C(CSc1nc2ccccc2o1)NCc1n[nH]c(=O)c2ccccc12	6.2	n	n	n	n
CCC1(CC)NC(=O)N(CC(=O)OCC(=O)Nc2cc(C)ccc2C)C1=O	n	n	n	n	n
COc1ccc(/C=C2/C(=O)N(c3nc4ccccc4s3)N=C2CSc2ccc(Cl)cc2)cc1	5.6	n	n	n	n
Cc1cc(NC(=O)CSc2nc3c(sc4ccccc43)c(=O)n2CCCN2CCOCC2)n[nH]1	n	n	n	10.6	n
COc1cc(-c2nnc(SCC(=O)N3C(C)CCCC3C)o2)cc(OC)c1OC (stereo not drawn)	n	x	n	n	n
CN(C)CCN1C(=O)C(=O)/C(=C(/O)c2ccc3c(c2)OCCO3)C1c1ccccn1 (stereo not drawn)	n	5.2	n	n	n
Cc1cccc(N2CCN(C(=S)c3ccc(-c4ccccc4[N+](=O)[O-])o3)CC2)c1	n	n	n	n	n
Cc1ccc(C(=O)N/N=C\C=C\c2ccc(Br)cc2)cn1	6.5	n	n	n	1.0
CCCc1nc([N+](=O)[O-])c(S(=O)(=O)c2ccccc2)n1CC(C)C	n	n	n	10	n
C[C@H]1[C@H](NC(=O)c2ccc(C(C)(C)C)cc2)CC[C@@]23CCCN2C(=O)CCC[C@@H]13	n	x	x	n	n
Cc1[nH]n(-c2ccccc2)c(=O)c1N=Nc1ccccc1	6.0	n	n	n	n
C=CCn1c(C)cc(C(=O)CSc2nc(N)cc(N)n2)c1C	n	4.6	n	n	n
O=[N+]([O-])c1cnc2nc(-c3ccncc3)nn2c1O	n	n	n	n	n
COC(=O)C1=C(C)N(Cc2cccc(C(F)(F)F)c2)C(=NCc2ccc(OC)cc2)NC1c1ccc(Cl)cc1 (stereo not drawn)	n	x	n	n	n
COc1ccc(NC(=O)C(=O)NCCN2CCN(C(=O)c3ccc(C)cc3)CC2)cc1	n	n	n	n	1.2
Cc1cccc(OCC(C)CN2CCC(C(O)(c3ccccc3)c3ccccc3)CC2)c1 (stereo not drawn)	n	x	n	n	n
C/C(=C/c1nc(N)n(Cc2ccccc2)c1Cc1ccccc1)Cn1[nH]c(=O)n(-c2ccccc2)c1=O	n	x	n	n	n
Cc1ccsc1C(=O)OCC(=O)NC1CCCC1	n	n	n	n	n
Oc1c(C=Nc2ccc(Cl)cn2)sc2ccccc12	n	n	n	n	n
CCOC(=O)[C@]12CCCCC/C=C\1N(CCc1ccc(Cl)cc1)C(=O)[C@H]2CC(=O)NCc1cccc(C(F)(F)F)c1	n	x	n	n	n
COc1ccc(C(=O)CSC#N)cc1OC	n	n	n	13	n
Brc1cccc2sc(N3CCCC3)nc12	n	n	n	11	n
C(=NN1CCCCCC1)c1ccc2c(c1)OCO2	n	4.3	n	n	n
Cc1ccn2c(NCc3ccccc3)c(-c3cccs3)nc2c1	n	n	n	11	n
O=C(NC(CC1=CCCCC1)c1ccc2ccccc2c1)C(F)(F)F (stereo not drawn)	n	x	n	n	n
SMILES	hcDAF-12 act	DAX1 inh-1	DAX1 inh-2	hgDAF12 agonist	ssDAF-12 act
C[C@@H]1CN([C@H](C)CO)C(=O)c2cc(-c3ccc(C(=O)N(C)C)cc3)cnc2O[C@@H]1CN(C)C(=O)c1cccnc1	n	n	n	n	n
Cc1cc(C)c2oc(C(=O)N(Cc3ccccc3)c3ccccn3)cc(=O)c2c1	n	6.3	n	n	n
Cc1cnc(C(=O)Nc2nnc(C3CC3)s2)cn1	n	n	n	n	n
COc1cccc(CNC(=O)CCNS(=O)(=O)c2cccc3nonc23)c1	n	n	n	n	n
Cc1ccc(C(=O)NC(=S)N(C)C2CCCCC2)cc1	n	n	n	11	n
CCOc1cc(-c2nc3ccccc3s2)ccc1O	n	n	n	11.2	n
COc1ccc(/C(N)=N/OC(=O)Cc2cccs2)cc1	n	n	n	n	n
O=C(NCc1ccccc1Cl)C1CCCN(c2nc3ccccc3o2)C1 (stereo not drawn)	n	x	n	n	n
CCCCNc1c(-c2ccc(SC3CCCCC3)cc2)nc2ccccn12	n	5.1	4.0	11.8	n
O=C(CSc1nncs1)NC(=O)Nc1ccc2c(c1)OCCO2	n	n	n	11.8	n
CCc1c(C)nc2cc(-c3cccc(Br)c3)[nH]n2c1=O	6.4	n	n	n	1.0
CC(C)=CCC/C(C)=C/C[C@]12C[C@H](C(=O)O)N(C(=O)OC(C)(C)C)[C@@H]1N(C(=O)OC(C)(C)C)c1ccccc12	n	x	x	n	n
CC(C)c1cc(C(=O)N/N=C/c2c[nH]c3ccccc23)n[nH]1	n	4.7	n	n	n
CCOc1ccc(C2CC=C(C(=O)O)CN2S(=O)(=O)c2ccc(C)cc2)cc1 (stereo not drawn)	n	x	n	n	n
O=C(c1ccc(Cl)cc1)N1CCOc2ccccc21	n	n	n	n	n
CC(C)N1CCc2c(sc(NC(=O)C(F)F)c2-c2nc3ccccc3s2)C1	n	x	x	n	n
O=C(Nc1ccc(Cl)cc1)c1cccs1	n	n	n	12.1	n
CN(C(=O)C(=O)c1cn(CC(=O)N2CCCC2)c2ccccc12)C1CCCCC1	n	n	n	n	n
O=C(Nc1cc([N+](=O)[O-])c2[nH]c(=O)c3ccccc3c2c1)C(F)(F)F	n	n	3.9	n	n
CCN(c1ccccc1)S(=O)(=O)c1ccc(OC)c(NC(=O)C2CC(=O)N(Cc3ccccc3)C2)c1 (stereo not drawn)	n	n	n	n	n
CC(=O)Nc1nc(-c2cccs2)cs1	n	n	n	n	n
CCCCNC(=O)C[C@H]1C[C@@]2(C(=O)OC)C(=C[C@H](C(C)C)O[C@@H]2C2CC2)N(Cc2ccc(Cl)cc2Cl)C1=O	n	x	n	n	n
Cc1cccn2c(=O)c3cc(C(=O)NCCc4ccccc4)sc3nc12	n	n	n	n	1.0
Cc1ccc2[nH]c(C(=O)NN=C3CCCCC3)c(-c3ccccc3)c2c1	n	n	n	n	n
COC(=O)/C=c1/sc2nc3ccccc3n2c1=O	n	n	n	n	n
SMILES	hcDAF-12 act	DAX1 inh-1	DAX1 inh-2	hgDAF12 agonist	ssDAF-12 act
CCCCn1c(N)c(N(CC(C)C)C(=O)C2CC(=O)N(Cc3ccccc3)C2)c(=O)[nH]c1=O (stereo not drawn)	n	n	n	n	n
Cc1ccc(/C=N/NC(=O)Nc2ccccc2)o1	n	n	n	11.0	n
COc1ccc(-n2c(SCC(=O)Nc3cc(C)on3)nc3c([nH]c4ccccc43)c2=O)cc1	n	n	n	n	1.1
COc1ccc(C(CNC(=O)c2cccc(S(=O)(=O)Nc3ccc(F)cc3)c2)N2CCCC2)cc1 (stereo not drawn)	n	n	3.6	n	n
COc1ccc(CNC(=O)C2CCNCC2)cc1	n	n	n	n	n
O=C(COC(=O)c1ccc(Cl)c([N+](=O)[O-])c1)Nc1ccccc1OC(F)F	n	4.7	n	n	n
